# Rows were chosen to be rich in hits. Some 2% of all compounds tested hit in one or more screens of this group.
# GalR3 antagonist: GalR3 antagonists in HEK293 cells, primary screen, cell-based, fluorescence readout | actives 0.44% (n = 360,000) | HEK293 GalR3-CNG cAMP membrane potential fluorescence; galR3 body fused to GalR1 C-terminus | AID 651719, 2012 | inhibition, % at 3 µM;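 active = inhibition above the screen-wide average plus 3 SD, cut at about 13% in these data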;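 also: forskolin and galanin both at EC90 stimulate the cells; cAMP rise reported by CNG channel membrane potential dye signal; 0% = forskolin plus galanin with DMSO and 100% = forskolin alone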
# Target sequence (O60755 1-299 limits assumed): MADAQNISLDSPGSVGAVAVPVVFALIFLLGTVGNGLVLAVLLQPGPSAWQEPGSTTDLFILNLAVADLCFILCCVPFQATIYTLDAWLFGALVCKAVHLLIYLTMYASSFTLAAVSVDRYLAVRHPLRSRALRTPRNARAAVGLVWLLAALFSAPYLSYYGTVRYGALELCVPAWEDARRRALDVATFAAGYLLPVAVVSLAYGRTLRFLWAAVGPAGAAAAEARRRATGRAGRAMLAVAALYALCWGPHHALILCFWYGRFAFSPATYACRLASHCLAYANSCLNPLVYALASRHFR
# Gli-Sufu block: Gli-Sufu pathway antagonists, primary screen, luciferase luminescence, Sufu-KO-LIGHT cells, uHTS; Sufu-KO-LIGHT fibroblasts, Gli luciferase reporter luminescence; inhibition, % at 5 µM; actives 0.74% (n = 340,000);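 active = inhibition above about 55%, limit read from the data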;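 also: 0% = DMSO-treated cells and 100% = wells with medium but no cells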
# 697 NFkB inh: inhibitors of PMA/ionomycin-induced NF-kB reporter, 697 cells, primary screen, B-cell NF-kB inhibitor project, cell-based, luminescence, uHTS; inhibition, % at 4 µM; AID 435022, 2010; 697 B-cell NF-kB luciferase reporter, 16 h; actives 0.33% (n = 330,000); in the data active = inhibition above about 35%
# Jurkat NFkB inh: inhibitors of induced NF-kB luciferase reporter, primary screen, TCR NF-kB activation inhibitor project, cell-based, luminescence, uHTS; Jurkat, PMA/ionomycin-induced NF-kB luciferase reporter; AID 435003, 2010; actives 0.53% (n = 330,000); inhibition, % at 4 µM; in the data active = inhibition above about 50%
# NR2F2 inh: NR2F2 transcriptional activity inhibitors, primary screen, cell-based, luciferase reporter, HEK293T, luminescence; COUP transcription factor 2 (Homo sapiens), P24468; HEK293T NGFI-A luciferase reporter; actives 0.7% (n = 370,000); inhibition, % at 8.6 µM;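 active = inhibition above a per-plate cutoff, mean inhibition of test wells between control levels plus 3 SD, cut at about 38% in these data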;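 also: cells cotransfected with COUP-TFII expression vector driving the NGFI-A reporter; 0% = median of COUP-TF2 test wells and 100% = reporter-only cells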
# VP16 Luc counter: Gal4-VP16 luciferase reporter inhibitors, counter-screen for COUP-TFII antagonist project, cell-based, luminescence, HEK293 | shares compounds with NR2F2 inh | inhibition, % at 8.5 µM | actives 25% (n = 2,500); in the data active = inhibition above about 13%
# NR2F2 inh conf: NR2F2 transcriptional activity inhibitors, confirmation, cell-based, luciferase reporter, HEK293, triplicate. shares compounds with NR2F2 inh. HEK293 NGFI-A luciferase reporter, luminescence. inhibition, % at 8.5 µM. actives 45% (n = 2,500). AID 687008, 2013;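 active = mean inhibition over three repeats above a set limit taken from the earlier primary screen, cut at about 38% in these data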;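 also: 100% = cells given the luciferase reporter alone without the COUP-TF2 vector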
# Active calls of the source: *; nt = not tested or not shown.
SMILES,GalR3 antagonist,Gli-Sufu block,697 NFkB inh,Jurkat NFkB inh,NR2F2 inh,VP16 Luc counter,NR2F2 inh conf
COc1ccc2nc3sc(C(=O)NCCCN4CCc5ccccc5C4)cc3cc2c1,1,-20,6,-31,-6,nt,nt
Cc1ccc(/C(N)=N/OC(=O)CCC2CCCCC2)cc1,-3,-24,-24,-26,-9,nt,nt
O=C1c2ccccc2S(=O)(=O)N1Cc1nc2ccccc2s1,-4,-8,23,22,42*,-6,29
CC(=O)N1c2ccc(S(=O)(=O)N3CCC(C(=O)N4CCN(c5cc(Cl)ccc5C)CC4)CC3)cc2CC1C (stereo not given),-6,43,-40,3,43*,5,19
CCn1cc(CCCC(=O)NCc2cccc(OC)c2)c2ccccc21,-9,12,-12,7,38*,-5,7
Nc1ccc(-c2nc3ccc(C(=O)O)cc3s2)cc1,2,-36,nt,nt,42*,-96,-24
Cc1ccc(S(=O)(=O)Nc2cc(C(=O)O)ccc2N2CCC(C)CC2)cc1C,nt,nt,nt,nt,-22,nt,nt
CCC(=O)N1CCCc2cc(S(=O)(=O)N3CCN(c4ccccc4F)CC3)ccc21,nt,6,-20,7,50*,-3,13
Cc1ccccc1Cn1cc(NC(=O)c2cc(-c3cccs3)on2)cn1,-10,1,-1,-10,13,nt,nt
COc1cc(/C=C2\COC/C(=C\c3cc(OC)c(OC)c(OC)c3)C2=O)cc(OC)c1OC,-1,55*,nt,nt,60*,92*,103*
O=C(CCc1nnc(-c2ccc(-c3ccccc3)cc2)o1)NCCc1ccccn1,-2,-16,16,14,43*,-15,23
C[C@H]1COc2cc(Br)ccc2S(=O)(=O)N1Cc1cn(Cc2ccc(Cl)cc2)nn1,nt,nt,nt,nt,-12,nt,nt
C(=N\Nc1nc(-c2cccnc2)nc2ccccc12)/c1ccccc1,3,1,-25,-16,1,nt,nt
Cc1nc2ccccc2c2oc(C(=O)NCC3COc4ccccc4O3)cc12 (stereo not given),2,20,-23,16,31,nt,nt
CCN(c1ccccc1)S(=O)(=O)c1cc(C(=O)Nc2ccc(Br)cc2)ccc1F,6,7,-58,15,65*,-5,41*
CCOc1ccccc1-c1cc(C(=O)N/N=C/c2cccnc2)c2ccccc2n1,-1,4,22,-5,12,nt,nt
Cc1n[nH]c(=S)n1/N=C/c1ccccc1,1,-10,-7,-1,4,nt,nt
COc1cc(/C=C/C(=O)Nc2ccc(OC)c(S(=O)(=O)N3CCOCC3)c2)ccc1OC(F)F,-2,21,-19,20,38*,13*,31
COc1ccc(CCN(Cc2cccs2)S(=O)(=O)c2ccc(F)cc2)cc1OC,nt,nt,nt,nt,47*,4,14
CC(=O)N[C@@H](C)CCc1ccc(Oc2ccc(OC(C)C)nc2)cc1,nt,nt,nt,nt,39*,-32,1
O=C(Nc1cccc2ncccc12)c1ccc(OCc2ccccc2)cc1,-10,28,-13,14,43*,-9,16
CCn1c(=O)n(CC(=O)N2CCCN(Cc3ccccc3)CC2)c(=O)c2ccccc21,nt,nt,nt,nt,6,nt,nt
COc1ccc(CNCC#Cc2ccc(C(F)(F)F)cc2)c(OC)c1,nt,nt,nt,nt,5,nt,nt
CCn1cc(/C=C/c2cc[n+](C)cc2)c2ccccc21,-12,58*,nt,nt,42*,9,20
COc1ccc(/C=C2\SC(=O)N(CCCC(=O)Nc3ccc(C(=O)O)cc3)C2=O)cc1,-5,nt,nt,nt,98*,83*,96*
SMILES,GalR3 antagonist,Gli-Sufu block,697 NFkB inh,Jurkat NFkB inh,NR2F2 inh,VP16 Luc counter,NR2F2 inh conf
Cc1ccc(NCSc2ccc(Cl)cc2)cc1,-4,-44,nt,nt,-17,nt,nt
CC1(C)N=C(N)N=C(N)N1c1ccc(CCCCc2ccccc2)cc1,101*,nt,nt,nt,70*,28*,62*
CCN(CC(=O)Nc1ccc(NC(C)=O)cc1)C(=O)c1ccc(COc2ccc(C(C)(C)C)cc2)cc1,-7,-1,nt,nt,51*,-13,38*
COc1ccc2cc3c(N)nn(C(=O)c4ccccc4[N+](=O)[O-])c3nc2c1,0,-24,-31,17,43*,15*,31
Cc1cc(C)c(O)c(C(=O)CC2CC(=O)NC(=O)C2)c1,-1,nt,nt,nt,75*,-16,51*
O=C1c2cccc([N+](=O)[O-])c2C(=O)N1c1cccnc1,-5,-1,-25,-18,-10,nt,nt
COc1ccc(CC(=O)Nc2ccc3c(c2)CCC3)cc1OC,-7,8,-14,7,50*,-4,12
CC(NC(=O)CCc1nnc(-c2ccc(-c3ccccc3)cc2)o1)c1nccs1 (stereo not given),-6,8,3,2,48*,0,16
CCOC(=O)C1(Cc2ccccc2)CCN(Cc2ccnc3ccccc23)CC1,nt,nt,nt,nt,47*,4,39*
C=CCN1C(=O)[C@@H](CC(=O)NCCCC)[C@]2(C(=O)OCC)CCCCC/C=C/12,nt,nt,nt,nt,-10,nt,nt
COc1ccccc1N1CCN(C(=O)CCC(=O)N2CCN(c3ccc(F)cc3)CC2)CC1,-8,8,-1,-5,40*,-4,5
C=CCN=C1NC(c2cccc(F)c2)C(C(=O)OC)=C(C)N1Cc1cccc(C(F)(F)F)c1 (stereo not given),-10,nt,nt,nt,13,nt,nt
O=C(CSc1nnc(-c2cccc(Cl)c2)n1Cc1ccco1)Nc1ccc2c(c1)OCO2,nt,nt,nt,nt,11,nt,nt
CCN(C(=O)CN1CCN(c2nc(-c3ccccc3)cs2)CC1)c1ccccc1C,nt,nt,nt,nt,24,nt,nt
CCOC(=O)[C@@]12CN(C(=O)OC(C)(C)C)CC=C1N(Cc1ccc(OC)cc1)C(=O)[C@H]2CC(=O)NCCCN1CCCC1=O,nt,nt,nt,nt,9,nt,nt
CCOC(=O)N1CCC(NC(=O)CSCc2nc(-c3ccc(OCC)cc3)oc2C)CC1,-8,6,-2,5,-5,nt,nt
Cc1cc(C(=O)COc2cccnc2[N+](=O)[O-])c(C)n1-c1ccccc1F,5,29,-13,37,48*,-100,-42
CC(C)C[C@@H]1COc2cc(Br)ccc2S(=O)(=O)N1Cc1cn(CC2CCCCC2)nn1,nt,nt,nt,nt,-1,nt,nt
